The record followed here is ChEMBL document CHEMBL3988442, “University of Dundee, Small-Polar-MMV Screening Library” (2021).

Each structure is given as a SMILES string. Hit rate of the full screen: of about 48,000 compounds, about 13,000 (27%) showed an effect of 50% or more. Some of the results follow.

The assay concerns Wolbachia pipientis. Kind of assay: Anti-Wolbachia Cell-Based Screen. More on the design: scale not given: in the data most compounds retested in dose-response had high values. The note with it: 5 µM. The class given is functional.
On to `Cc1cc(-c2nn(C)c(Cl)c2CN2CCCCC(N)C2)no1` (configuration not stated), for which the “Percent Effect” value is on record as -8.809%.

As to `CC(=O)c1cccc(NC(=O)N2CCCCC2CN2CCCC2=O)c1` (configuration not stated), the “Percent Effect” value is -4.61%. Next, `Cc1cnn(CC2CCCN2Cc2cc(=O)n3cccc(C)c3n2)c1` (configuration not stated): 6.367%. Next, `CC(C)OCCC1CCCCN1S(N)(=O)=O` (configuration not stated): 5.549%; `NC(=O)C1CCN(C(=O)c2cccc(CN3CCOCC3)c2)CC1`: -12.72%; `Cc1cnn(C2CCCN(C(=O)c3ccnc(-n4ccnc4)c3)C2)c1` (configuration not stated): 5.29%. Next, `CCN(CC)CCn1ccnc1-c1[nH]cnc1C`: 9.707%; `c1cncc(O[C@H]2COCCN(Cc3c[nH]c4ccccc34)C2)c1`: 0.3938%.

With `COc1ccc(CN2CC[C@H]3[C@H]2CC(=O)N3Cc2cccc(C)n2)cc1.O=C(O)C(F)(F)F.O=C(O)C(F)(F)F`, the “Percent Effect” value amounted to 96.36%.

Take `O=C(c1cnccn1)N1CC[C@H]2[C@@H]1CCC(=O)N2c1cccnc1`: the “Percent Effect” value was -6.797%.

`CC(C)NC(=O)N1CCC2(CC1)NC(=O)[C@H]1CN(C(=O)N(C)C)C[C@H]12`: the “Percent Effect” value turned out to be -13.82%. Next, `NC(=O)CN1CCC(c2csc(Nc3cnccn3)n2)CC1`: 117.3%; `CN(C)c1nc2n(c(=O)n1)CCN2C(=O)Nc1ccccc1`: 0.604%. For `COCc1noc(Cn2c(=O)[nH]c3ccccc32)n1`, the “Percent Effect” value is 93.82%.

As to `Cc1ccc(CN2Cc3nnn(C)c3C(COCC(=O)N(C)C)C2)s1.O=C(O)C(F)(F)F` (configuration not stated), the “Percent Effect” value is 83.68%. As to `CS(=O)(=O)Cc1ccc(Cl)cc1NCc1cccc(F)c1F`, the “Percent Effect” value is reported as -9.935%.

Consider `CC(C)n1cc(CN2CCCN(C(=O)c3ccnn3C)CC2)cn1`, for which the “Percent Effect” value came to -7.528%. The value for `COCCN1CCC2(CC1)CC(OCC1CC1)c1ccc(C)cc12` (configuration not stated) was -29.1%; that for `Cc1nn(C)c(N(C)C)c1CNCCC(=O)NC1CCCC1` was 122.8%. Next, `CN1CCN(Cc2ccncc2)C(=O)C12CCN(c1nccs1)CC2.O=C(O)C(F)(F)F.O=C(O)C(F)(F)F`: -19.3%.

Regarding `CC(=O)N(C)Cc1ccccc1NCc1c(C)noc1C`, the “Percent Effect” value amounted to 25.91%. Next, `CC(=O)Nn1c(C)cc(CN2CCC(c3ccncc3)CC2)c1C`: -4.141%; `Cc1cc(C)n(CC(=O)Nc2cc(-c3ccncc3)[nH]n2)n1`: 0.2765%; `CC(=O)Nc1ccsc1C(=O)Nc1cnc2n1CCCC2`: 1.629%. In the case of `CC(C)NC(=O)[C@@]12CCO[C@@H]1CCN(Cc1ccc3c(c1)OCO3)C2.O=C(O)C(F)(F)F`, the “Percent Effect” value is recorded as 90.31%. Next, `COC(=O)CNC(=O)c1ccc(OC2CCN(S(C)(=O)=O)CC2)c(Cl)c1`: -7.47%; `Cc1cnn(CC2CCCN2Cc2ncc(-c3ccccc3)o2)c1` (configuration not stated): -2.575%; `CNS(=O)(=O)c1ccc(CNC(=O)Nc2ccccn2)s1`: -5.463%. Consider `COc1ccc(CN(C)[C@@H]2CN(C(=O)c3ccccc3)C[C@H]2O)cc1`, for which the “Percent Effect” value came to 114.6%. The value for `O=C1CCCN1Cc1nnc2n1CCN(Cc1ccco1)C2` was 88.52%; that for `NC(=O)c1ccc(N2CCCCC2)c(NC(=O)c2cc(Br)ccc2Cl)c1` was 10.69%; that for `O=C(NCC1(CO)CC1)c1ccccc1C(F)(F)F` was 10.7%.
